The results in this text go back to PubChem BioAssay.

Where “and” joins values, the source holds several entries; their conditions need not be identical. Equal values may be shown once. A structure can be active in one record and inactive in another. Calls of active or inactive are those of the source. Unless noted, the rule behind the calls is not given here.

As usually defined, the viability is a read-out of living cells in per cent, often relative to untreated cells. By inhibition is commonly meant the relative decrease from the control value, in per cent.

Test [1] has as its target NAD(+) hydrolase SARM1 (Homo sapiens) (UniProt Q6SZW1). Kind of test: SARM1 TIR NADase inhibitors, cell lysate, NAD-Glo luminescence (AID 1508614;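 active = compound whose remaining NAD level is above about 45 nM, limit read from the data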;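 note: higher remaining NAD means stronger inhibition of SARM1 NADase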). Particulars: SAM-TIR HEK293T lysate NADase, at 1 µM, stronger effect = higher value.
Test [2] can be described thus: kinase inhibitors against Plasmodium liver-stage infection, cell-based, known kinase inhibitor set, luminescence, hepatoma host viability (AID 624392).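 Note: infected cells incubated roughly two days before readout.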 The following applies: Plasmodium liver stage in hepatoma cells, luciferase luminescence, concentration not given here; liver cell % of control: measured here: host liver cell viability; parasite % of control: stronger effect = lower value.

The nature of test [3]: phospholipid biosynthesis inhibitors in animal cells, primary screen, cell-based, LOPAC library, screen 4 (AID 1347384). Particulars: phospholipid biosynthesis inhibition screen, at 10 µM.
Test [4] in a line: viability rescue of complex I mutant cybrids, primary screen, cell-based, galactose medium, ATP luminescence (AID 1645843;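 active = z-score of at least 1.8 in each of two replicates, scored against plate mean and spread of sample wells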;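 note: positive z means more ATP and so rescue of galactose-driven cybrid death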). The following applies: complex I mutant cybrid cells, 72 h, stronger effect = higher value.
Test [5] can be described thus: liver-stage malaria parasite growth inhibition, primary screen, cell-based, HepG2, luciferase luminescence, HepG2 viability (AID 624349; in the data active = parasite load remaining mostly below about 12%, no sharp cut-off; inactive = mostly above about 10%;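 note: 100% = mean of DMSO negative control wells on the same plate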). The following applies: P. berghei liver stage in HepG2, luciferase luminescence, concentration not given here; parasite load remaining: stronger effect = lower value; viability: measured here: HepG2 viability without parasites.
The nature of test [6]: hESC survival regulators, cell-based (AID 493140).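 Note: cells exposed to compounds for four days before counting.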 The following applies: human embryonic stem cell survival screen; stronger effect = higher value.
The target of test [7] is Mitogen-activated protein kinase 7 (Homo sapiens) (UniProt Q13164). Kind of test: ERK5 transactivation activators in reporter cells, primary screen, cell-based, HTS (AID 1508626;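 active = luciferase signal above three times the same-plate solvent-only control wells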;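 note: luciferase driven by Gal4-ERK5 fusion binding five Gal4 sites before minimal TATA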). The following applies: HeLa Gal4-ERK5 transactivation, 18 h, at 5 µM, stronger effect = higher value.
The nature of test [8]: LFS_MB_1R medulloblastoma cell growth inhibition, synergistic combos for chromothripsis tumors, cisplatin or BGB combos (AID 1671452; in the data active = inhibition above about 80%;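 note: cells exposed for 96 hours before readout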). The following applies: LFS_MB_1R medulloblastoma cells, stronger effect = higher value.
Test [9] is described as follows: CRL2098 osteosarcoma cell growth inhibition, synergistic combos for chromothripsis tumors, BGB or cisplatin IC20 combos (AID 1671454; in the data active = inhibition above about 80%;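 note: cells exposed for 96 h before readout; 0% = vehicle DMSO and 100% = killing by high DMSO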). The following applies: CRL2098 osteosarcoma cells, drug combinations, stronger effect = higher value.
Test [10] can be described thus: HD-MB03 medulloblastoma cell growth inhibition, synergistic combos for chromothripsis tumors, BGB or cisplatin IC20 combos (AID 1671455; in the data active = inhibition above about 83%;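 note: 0% = vehicle DMSO and 100% = high DMSO as cytotoxic control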). Particulars: HD-MB03 medulloblastoma cells, stronger effect = higher value.
The nature of test [11]: UWB1.289 ovarian carcinoma cell growth inhibition, synergistic combos for chromothripsis tumors, BGB or cisplatin combos (AID 1671456; in the data active = inhibition above about 80%;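 note: cells exposed to compound for four days; 0% = vehicle DMSO and 100% = killing by high DMSO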). The following applies: UWB1.289 ovarian carcinoma cells, stronger effect = higher value.
A short description of test [12]: LFS_MB_2R medulloblastoma cell growth inhibition, synergistic combos for chromothripsis tumors, cisplatin combos (AID 1671457; in the data active = inhibition above about 80%;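 note: cells exposed to compound for four days before readout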). The following applies: LFS_MB_2R medulloblastoma cells, stronger effect = higher value.
Test [13] can be described thus: UWB1.289_BRCA1 ovarian cancer growth, cell-based, BGB or cisplatin combinations (AID 1671459; in the data active = inhibition above about 80%). Particulars: UWB1.289 BRCA1 ovarian carcinoma, drug combinations, stronger effect = higher value.
Test [14] in a line: human astrocyte viability loss, single and combined drugs, cytotoxicity control for chromothriptic childhood tumor combination screen, cell-based, BGB or cisplatin IC20 combos (AID 1671460; in the data active = inhibition above about 80%;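 note: cells exposed to compounds for 96 hours before viability readout; 0% = vehicle and 100% = killing control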). Particulars: Human astrocytes, drug combinations, stronger effect = higher value.
Test [15] is described as follows: growth inhibition of CRL1545 osteosarcoma cells, cell-based, cisplatin and BGB IC20 combos (AID 1671464; in the data active = inhibition above about 80%;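 note: cells exposed to compound for 96 hours before readout; 0% = vehicle DMSO and 100% = high DMSO killing control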). The following applies: stronger effect = higher value.
Test [16] deals with Tyrosine-protein kinase ABL1 (Homo sapiens) (UniProt P00519). Description: PubChem AID 493040. Particulars: kinase panel binding, pKi.
Test [17] in a line: circadian clock period modulators, cell-based, LOPAC library, luminescence reporter (AID 2774).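 Note: values are relative to mean of DMSO wells on each plate.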 Particulars: circadian reporter cells, at 7 µM, actives lie on both sides.
The subject of test [18] is Hepatitis C virus NS3 helicase. Description: HCV NS3 helicase inhibitors, primary screen, biochemical, fluorescence polarization, LOPAC1280 library (AID 687035; in the data active = inhibition above about 37%). Particulars: Purified HCV NS3 helicase, Cy5-dT15 ssDNA binding fluorescence polarization; stronger effect = higher value; concentration not given here. A general note: Polarisation of emitted light reports the rotation of a fluorescent probe.

Test [19] in a line: Cy5 fluorescence quenching or enhancement artefacts, artefact control for HCV NS3 helicase inhibitor project, biochemical, LOPAC1280 (AID 687037). Particulars: Cy5-DNA-NS3h complex fluorescence interference counterscreen. In general terms: Counterscreens check selectivity or assay interference.
Where [20] appears, read: measured here: combination with cisplatin, at 0.5 µM.
Where [21] appears, read: measured here: combination with cisplatin, at 5 µM.

Mitogen-activated protein kinase 7 (Homo sapiens), sequence (Q13164 whole entry, looked up, the tested form may be a part): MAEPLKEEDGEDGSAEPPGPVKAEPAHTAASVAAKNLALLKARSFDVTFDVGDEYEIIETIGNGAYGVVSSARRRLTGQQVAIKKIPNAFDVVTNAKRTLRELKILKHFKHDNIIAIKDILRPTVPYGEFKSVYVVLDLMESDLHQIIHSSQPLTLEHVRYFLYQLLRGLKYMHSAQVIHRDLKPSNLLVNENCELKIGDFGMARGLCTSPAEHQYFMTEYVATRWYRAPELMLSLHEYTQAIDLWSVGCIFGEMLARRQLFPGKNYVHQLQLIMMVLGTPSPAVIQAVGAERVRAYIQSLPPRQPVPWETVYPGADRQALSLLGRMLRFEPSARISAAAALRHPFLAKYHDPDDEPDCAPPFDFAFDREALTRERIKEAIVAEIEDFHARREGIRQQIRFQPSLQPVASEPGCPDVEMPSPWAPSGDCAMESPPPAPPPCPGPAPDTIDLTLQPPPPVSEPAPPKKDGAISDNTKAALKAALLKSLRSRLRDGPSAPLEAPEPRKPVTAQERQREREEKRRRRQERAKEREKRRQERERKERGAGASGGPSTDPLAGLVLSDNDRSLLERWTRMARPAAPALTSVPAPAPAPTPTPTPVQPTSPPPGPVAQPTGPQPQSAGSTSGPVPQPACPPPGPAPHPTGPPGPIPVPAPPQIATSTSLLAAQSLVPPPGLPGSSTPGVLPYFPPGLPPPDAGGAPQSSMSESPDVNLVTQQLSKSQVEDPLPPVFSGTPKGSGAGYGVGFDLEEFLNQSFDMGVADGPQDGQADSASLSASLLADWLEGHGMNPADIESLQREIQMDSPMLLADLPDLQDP
NAD(+) hydrolase SARM1 (Homo sapiens), sequence (Q6SZW1 whole entry, looked up): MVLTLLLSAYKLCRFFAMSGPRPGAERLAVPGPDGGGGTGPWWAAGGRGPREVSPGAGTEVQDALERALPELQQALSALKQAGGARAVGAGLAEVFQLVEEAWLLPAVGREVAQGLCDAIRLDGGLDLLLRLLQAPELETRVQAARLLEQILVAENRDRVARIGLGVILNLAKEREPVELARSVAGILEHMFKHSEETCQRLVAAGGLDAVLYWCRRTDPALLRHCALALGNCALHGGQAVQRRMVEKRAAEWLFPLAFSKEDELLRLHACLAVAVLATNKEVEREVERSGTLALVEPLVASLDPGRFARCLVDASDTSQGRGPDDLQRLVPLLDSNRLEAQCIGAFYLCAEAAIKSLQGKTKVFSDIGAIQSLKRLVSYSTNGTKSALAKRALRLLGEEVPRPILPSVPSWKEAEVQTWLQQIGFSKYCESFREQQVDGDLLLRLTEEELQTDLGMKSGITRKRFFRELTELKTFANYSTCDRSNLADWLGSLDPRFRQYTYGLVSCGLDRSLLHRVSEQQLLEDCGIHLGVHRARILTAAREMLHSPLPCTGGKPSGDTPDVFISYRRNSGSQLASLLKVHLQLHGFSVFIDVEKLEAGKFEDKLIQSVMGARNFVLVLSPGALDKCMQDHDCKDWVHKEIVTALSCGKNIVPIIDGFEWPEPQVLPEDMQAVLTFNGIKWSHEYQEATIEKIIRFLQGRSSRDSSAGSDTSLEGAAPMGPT
Tyrosine-protein kinase ABL1 (Homo sapiens), sequence (P00519 whole entry, looked up): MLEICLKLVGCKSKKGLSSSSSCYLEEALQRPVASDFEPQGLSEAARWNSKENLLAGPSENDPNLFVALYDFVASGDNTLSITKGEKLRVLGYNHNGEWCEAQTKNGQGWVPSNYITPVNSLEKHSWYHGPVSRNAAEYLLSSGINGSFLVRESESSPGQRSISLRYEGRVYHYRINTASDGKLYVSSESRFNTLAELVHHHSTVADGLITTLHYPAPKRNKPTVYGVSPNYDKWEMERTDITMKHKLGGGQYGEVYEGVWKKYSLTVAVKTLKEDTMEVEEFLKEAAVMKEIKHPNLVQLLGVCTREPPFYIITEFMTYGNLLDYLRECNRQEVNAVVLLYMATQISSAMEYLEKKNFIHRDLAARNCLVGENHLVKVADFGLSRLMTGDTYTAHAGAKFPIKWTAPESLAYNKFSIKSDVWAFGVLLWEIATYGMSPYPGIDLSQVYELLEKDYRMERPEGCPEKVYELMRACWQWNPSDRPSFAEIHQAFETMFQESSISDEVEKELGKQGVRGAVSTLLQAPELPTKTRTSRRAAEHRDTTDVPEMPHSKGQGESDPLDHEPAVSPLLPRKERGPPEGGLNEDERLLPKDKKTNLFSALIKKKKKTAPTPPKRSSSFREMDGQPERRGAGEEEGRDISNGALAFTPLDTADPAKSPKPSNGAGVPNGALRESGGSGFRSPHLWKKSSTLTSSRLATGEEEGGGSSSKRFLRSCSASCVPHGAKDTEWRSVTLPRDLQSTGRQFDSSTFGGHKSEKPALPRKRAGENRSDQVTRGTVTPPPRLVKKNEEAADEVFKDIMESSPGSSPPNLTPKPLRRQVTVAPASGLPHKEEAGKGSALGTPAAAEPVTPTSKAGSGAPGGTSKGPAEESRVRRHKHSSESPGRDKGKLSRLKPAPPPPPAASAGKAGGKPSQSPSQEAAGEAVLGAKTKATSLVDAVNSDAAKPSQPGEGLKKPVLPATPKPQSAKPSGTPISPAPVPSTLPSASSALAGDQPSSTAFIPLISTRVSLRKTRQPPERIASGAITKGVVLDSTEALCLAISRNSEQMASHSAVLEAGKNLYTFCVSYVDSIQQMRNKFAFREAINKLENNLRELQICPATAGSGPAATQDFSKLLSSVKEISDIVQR

Take `NC(=NCCCCCCN=C(N)N=C(N)Nc1ccc(Cl)cc1)N=C(N)Nc1ccc(Cl)cc1`: in [1], the remaining NAD is 10 nM (inactive).
Consider `Cc1cccc(-c2[nH]ncc2-c2ccc3ncccc3n2)n1`, for which, in test [2], the liver cell % of control was 102% and the parasite % of control was 87.4% (inactive). In test [3], the molecule was classed as inactive. Moreover, the z-score in [4] was -0.39 (inactive).
For the molecule `Cc1ccc(O)c(C(CCN(C(C)C)C(C)C)c2ccccc2)c1` (stereo not drawn), in test [5], the parasite load remaining is 53.2% (inactive) and the viability amounted to 96.6%. The z-score in test [4] is -0.5 (inactive).
As for `C=C1C(=O)O[C@@H]2[C@H]3O[C@]3(C)CC/C=C(\C)CC[C@@H]12`, the survival in test [6] is 0.167 (inactive). In test [5], the parasite load remaining is -0.555% (active) and 48% (inactive); the viability is 117% and 76.6%. Also, the luciferase signal in test [7] was 92 AU (inactive).
In the case of `Nc1ccc(-c2ccc3ncc4ccc(=O)n(-c5cccc(C(F)(F)F)c5)c4c3c2)cn1`, the inhibition in test [8] (at 0.5 µM) was -12.4% (inactive); in [8] (measured here: combination with BGB IC40, at 0.05 µM), -33.9%; in test [8] (setting [20]), -17%; in [8] (setting [21]) it was 48.5%; in [9] (at 0.5 µM), 47.4% (inactive); in test [9] (measured here: combination with BGB at IC20, at 0.5 µM), 49.5%. In addition, the inhibition in test [9] (measured here: combination with cisplatin at IC20, at 0.5 µM) is 49.4%; in test [10] (at 0.5 µM), 39.9% (inactive); in test [10] (measured here: combo with BGB at IC20, at 0.5 µM) it was 13.5%; in test [10] (measured here: combo with cisplatin at IC20, at 0.5 µM), 69.9%; in [11] (at 0.5 µM), 49.8% (inactive); in test [11] (measured here: inhibition with BGB combination, at 0.05 µM), -0.684%. Moreover, the inhibition was 1.16% in test [11] (measured here: inhibition with cisplatin combination, at 0.05 µM); 2.91% (inactive) in test [12] (at 0.5 µM); 17.6% in test [12] (setting [20]); 76.8% in test [12] (setting [21]); 98.8% in test [13] (BGB combination, concentration series, at 5 µM); 52.1% (inactive) in test [13] (at 0.5 µM). Moreover, the inhibition in test [13] (cisplatin combination, concentration series, at 5 µM) is 104%; in test [14] (at 0.5 µM), 76.8% (inactive); in test [14] (measured here: combo with BGB IC20, at 0.5 µM), 71%; in [14] (measured here: combo with cisplatin IC20, at 0.5 µM), 77.3%; in [15] (at 0.5 µM), 79.5% (inactive); in test [15] (measured here: with BGB IC20 combination, at 0.5 µM), 69.2%. Further, the inhibition in test [15] (measured here: with cisplatin IC20 combination, at 0.5 µM) is 84.4%; in [15] (single agent, at 0.05 µM), -3.59%; in [15] (single agent, at 5 µM), 98.4%.
For the molecule `Clc1ccc(C(c2ccc(Cl)cc2)n2cc[n+](CC(OCc3ccc(Cl)cc3Cl)c3ccc(Cl)cc3Cl)c2)cc1` (stereo not drawn), the result in test [3] was inactive.
With `O=C1c2ccccc2-[n+]2ccc3c([nH]c4ccccc43)c21`, in [5], the parasite load remaining is 1.89% (inactive) and the viability is 32.8%.
For `Oc1cccc(-c2nc(N3CCOCC3)c3oc4ncccc4c3n2)c1`, in test [5], the parasite load remaining is 45.4% (inactive) and the viability was found to be 89.8%. In addition, in test [2], the liver cell % of control was 88.7% and 86.7% and 100%; the parasite % of control is 326% (inactive) and 309% (inactive) and 81.9% (inactive). Moreover, in test [16], the result was inactive.
On to `CN[C@@H]1C[C@H]2O[C@@](C)([C@@H]1OC)n1c3ccccc3c3c4c(c5c6ccccc6n2c5c31)C(=O)N[C@H]4O`, for which, in test [5], the parasite load remaining is 74.5% (inactive) and the viability is 61%.
For the molecule `Nc1ccc(C(=O)Nc2cccc(-c3nc(N4CCOCC4)c4oc5ncccc5c4n3)c2)cn1`, in [5], the parasite load remaining was 28.3% (inactive) and the viability is 70.4%. In test [2], the liver cell % of control was 80.6% and 78.7% and 90.7%; the parasite % of control is 109% (inactive) and 149% (inactive) and 242% (inactive).
For `CC(=O)O[C@H]1C[C@@H]2CC[C@@H]3[C@H](CC[C@@]4(C)[C@H]3C[C@H]([N+]3(C)CCCCC3)[C@@H]4OC(C)=O)[C@@]2(C)C[C@@H]1[N+]1(C)CCCCC1`, the period change in test [17] is -0.015 h (inactive). Besides, in test [6], the survival was 6.75 (inactive). Further, in [5], the parasite load remaining was 119% (inactive) and 39.7% (inactive); the viability is 75.7% and 111%. In addition, the inhibition in test [18] was 1% (inactive). For the same molecule, the fluorescence ratio (interference) in test [19] is 1 (inactive). Besides, the molecule was called inactive in [3]. Besides, in test [1], the remaining NAD was 10 nM (inactive). In addition, the luciferase signal in [7] was 40 AU (inactive). Besides, in test [4], the z-score was 0.28 (inactive) and 0.73 (inactive).
